Screening data deposited in PubChem BioAssay by National Center for Advancing Translational Sciences (NCATS).
Sampled rows, rich in hits. Any-hit rate of the full collection: about 18%.
TDP1 cell noCPT – qHTS for Inhibitors of human tyrosyl-DNA phosphodiesterase 1 (TDP1): qHTS in cells in absence of CPT; DT40 Tdp1-/- hTDP1 cells, no CPT, ATP luminescence, 48 h; 420,000 compounds, 15% hits; Potency, µM (highest dose often 46.2 µM), for inactives: at the highest dose activity change, negative = growth inhibition, actives largely listed as inhibitors; further: potency means the concentration at half of the fitted maximal effect; nearly all actives have a fitted effect of over 55% in size
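Growth of hTDP1-complemented DT40 Tdp1-knockout cells is measured by ATP luminescence after at least 48 hr compound exposure at 37 °C, with DMSO substituting for the 20 nM CPT used in the parallel screen.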
RORg inh – blocks mouse ROR gamma transcriptional activity; P51450; Drosophila S2 Gal4-RORgamma UAS-luciferase reporter, 20 h; Potency, µM (highest dose often 53.6 µM), for inactives: at the top dose activity change, negative = inhibition, most hits filed as inhibitors; 310,000 compounds, 5.4% hits; AID 2551; further: potency means the concentration at half of the fitted maximal effect; nearly all actives have a fitted effect of over 60% in size
Target sequence (P51450 whole entry, looked up, the tested form may be a part): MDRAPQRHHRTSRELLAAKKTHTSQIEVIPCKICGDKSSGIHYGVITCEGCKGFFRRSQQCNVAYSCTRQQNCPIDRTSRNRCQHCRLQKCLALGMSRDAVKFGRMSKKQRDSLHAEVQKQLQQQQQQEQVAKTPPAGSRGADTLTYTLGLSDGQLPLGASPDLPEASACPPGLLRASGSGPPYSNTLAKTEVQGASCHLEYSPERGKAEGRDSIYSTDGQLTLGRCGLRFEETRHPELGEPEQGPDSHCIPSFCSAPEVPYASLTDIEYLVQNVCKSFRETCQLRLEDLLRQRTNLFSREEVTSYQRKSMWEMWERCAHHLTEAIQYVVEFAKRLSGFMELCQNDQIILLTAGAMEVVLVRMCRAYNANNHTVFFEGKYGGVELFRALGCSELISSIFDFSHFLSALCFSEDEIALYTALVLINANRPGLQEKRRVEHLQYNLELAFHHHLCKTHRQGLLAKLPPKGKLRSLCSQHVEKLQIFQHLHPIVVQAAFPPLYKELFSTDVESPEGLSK
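Luminescence from a UAS-regulated Photinus luciferase reporter in stably transfected Drosophila Schneider cells is measured; decreased signal marks ROR gamma inhibition. Fusion expression is induced by 700 uM copper sulfate for 20 hr.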
DT40 TDP1 CPT – growth inhibition of DT40 Tdp1-/-;hTDP1 cells with camptothecin (screen for TDP1 inhibitors) | 420,000 compounds, 12% hits | chicken DT40 Tdp1-/-;hTDP1 cells + 20 nM CPT, ATP luminescence, 48 h | Potency, µM (titrated, usually from 46.2 µM), without a hit: top-dose activity change, negative = growth inhibition, actives largely listed as inhibitors; further: potency means the concentration at half of the fitted maximal effect; nearly all actives have a fitted effect of over 55% in size
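Cell growth measured by CellTiter-Glo luminescence after a minimum 48 h, 37 C compound exposure with 20 nM CPT in Tdp1-knockout DT40 cells stably expressing hTDP1, seeded 400/well; qHTS titration format.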
Gal4-VP16 FLuc – counter-screen for ROR gamma inhibitors: Gal4-VP16 reporter; Drosophila S2 Gal4-VP16 UAS-luciferase, luminescence, 20 h; 310,000 compounds, 3.5% hits; Potency, µM (titrated, usually from 53.6 µM), for the others: at the highest dose activity, negative = inhibition, actives largely listed as inhibitors;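 further: Gal4-VP16 expression switched on by copper sulfate through the metallothionein promoter; potency means the concentration at half of the fitted maximal effect; nearly all actives have a fitted effect of over 50% in size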
LDHA inh – LDHA (human) enzyme inhibition; P00338; purified LDHA, NADH/diaphorase-resazurin fluorescence; hits give low values; activity change, % (values are at about 110 or 230 µM); 480,000 compounds, 0.15% hits; AID 1347041; in the data active means activity change below about -30%; inconclusive means mostly about -25% to -30%;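 further: plate controls were DMSO wells for no effect and wells without enzyme for full effect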
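Remaining NADH was detected by diaphorase (0.133 mg/mL) converting 37 µM resazurin to fluorescent resorufin, read at 0 and 20 minutes. The preceding 5-minute room-temperature reaction used 2 nM LDHA, 0.2 mM sodium pyruvate and 0.06 mM NADH at pH 7.4.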
IL-1B inflam inh – inhibitors of inflammasome signaling (IL-1 beta secretion); THP-1 LPS/ATP IL-1B secretion, AlphaLISA, 16 h; hits give low values; activity change, % at 57.5 µM; 360,000 compounds, 4.7% hits; AID 743279; in the data active means activity change below about -50%; inconclusive means mostly about -30% to -49%
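Secreted IL-1B measured by AlphaLISA bead assay after 16 h compound exposure of THP-1 cells; compounds (final up to 57.5 uM) added 1 h before LPS (250 ng/mL) and ATP (1.25 mM) stimulation; lower signal means less secretion.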
* hit, by the source's call; ? = inconclusive; nt = not tested or not shown. Unless noted, the call rests on the fitted dose curve; in most records, active means well fitted curve in the direction sought with a large enough effect; inconclusive means small, poorly fitted or top-dose-only effect, or another doubt; inactive means no such curve, though single readings can be large; an effect the other way counts as inactive or inconclusive. Unless noted, on the % scale 0 is the no-effect control and ±100 the full control effect.

SMILES | TDP1 cell noCPT | RORg inh | DT40 TDP1 CPT | Gal4-VP16 FLuc | LDHA inh | IL-1B inflam inh
Cc1cc(N(C)C)n2nc(Cc3ccc(Cl)cc3)nc2n1 | nt | nt | nt | nt | -14 | nt
CC(NC(=O)c1ccc(-c2ccccc2)cc1)c1ccccc1 (stereo not drawn) | nt | nt | nt | nt | 6 | nt
COc1ccccc1CNc1nc2ccccc2nc1C(=O)OC(C)C | nt | nt | nt | nt | 0 | nt
COCCn1c(C)cc(C(=O)C(=O)Nc2nnc(COc3cc(C)cc(C)c3)s2)c1C | nt | nt | nt | nt | 13 | nt
Clc1ccc(-n2cc(-c3ccccc3)cc2-c2ccccc2)cc1 | nt | nt | nt | nt | -1 | nt
[O-]/C(=C(\C(=S)Nc1ccc(SC(F)F)cc1)[n+]1ccccc1)c1cc(Cl)ccc1Cl | 16µM* | ? | 16µM* | -1% | 1 | -24
Cc1ccc2nc(SCC(=O)N3N=C(c4cccs4)CC3c3ccc(F)cc3)nc(=O)n2c1 (stereo not drawn) | ? | nt | -19% | nt | 0 | ?
O=C(c1cnc(N2CCCCC2)c2ccccc12)N1CCN(c2ccccc2F)CC1 | ? | nt | 16µM* | nt | 14 | nt
CS(=O)(=O)c1nc(-c2ccc(Br)cc2)cc(-c2ccccc2)c1C#N | 2.6µM* | 3.2µM* | 4.1µM* | ? | -11 | -59*
CCCOc1ccc(C(=O)NC2CCCCNC2=O)cc1OCC (stereo not drawn) | nt | nt | nt | nt | 12 | nt
COc1ccc2oc(=O)cc(CN3CCN(Cc4ccc(OC)c(OC)c4OC)CC3)c2c1 | ? | 8% | ? | 5% | 0 | -54*
COc1ccc(CNS(=O)(=O)c2ccc3c(c2)N(C(C)=O)CC(C)S3)cc1 (stereo not drawn) | 9.2µM* | 44% | ? | ? | -3 | -3
Cc1cnn(CCC(=O)NNC(=S)Nc2ccccc2)c1 | 18µM* | 0.1µM* | 11µM* | 1.1µM* | -3 | 10
Cc1cc(C)c(NC(=O)CCc2ncc(-c3ccccc3)o2)c(C)c1 | nt | nt | nt | nt | 0 | nt
Cc1oc2cc(OCC(=O)Nc3ccc4c(c3)OCCO4)ccc2c(=O)c1-c1ccccc1 | nt | nt | nt | nt | -1 | nt
Cc1cc(=O)n2[nH]c(C)c(-c3ccc(Cl)cc3)c2n1 | ? | 7.1µM* | 23µM* | 16µM* | -8 | 1
Cc1ccc2c(COC(=O)CCCN=C3NS(=O)(=O)c4ccccc43)cc(=O)oc2c1 | nt | nt | nt | nt | 20 | nt
Cc1ccc(/C=N/n2c(C3CCCCC3)n[nH]c2=S)o1 | ? | 11µM* | -11% | ? | -3 | -6
COc1ccc(CNC(=O)CCC2N=C3c4ccccc4N=C(SCc4ccc(F)cc4)N3C2=O)cc1 (stereo not drawn) | 23µM* | nt | ? | nt | 0 | nt
Cc1ccc(C)c(C(=O)C(C)n2cnc3c2c(=O)n(C)c(=O)n3C)c1 (stereo not drawn) | nt | nt | nt | nt | -5 | nt
Cc1c(C(=O)Nc2cccc(C(F)(F)F)c2)sc2nc3n(c(=O)c12)CCC3 | 23µM* | nt | 23µM* | nt | 2 | nt
Fc1cccc(COc2ccccc2C(=S)N2CCCC2)c1 | ? | 11µM* | ? | 3% | 0 | -7
Cc1ccc2cc(C(c3nnnn3C3CCCC3)N(Cc3ccco3)Cc3cccs3)c(=O)[nH]c2c1 (stereo not drawn) | ? | 5% | 23µM* | -5% | -2 | 0
CCCCCn1c(CN2CCN(c3cccc(Cl)c3)CC2)nc2c1c(=O)[nH]c(=O)n2C | ? | -10% | 21µM* | -1% | 4 | -23
COc1cccc(C(=O)NC(=S)N2c3ccccc3CC2C)c1OC (stereo not drawn) | ? | 4µM* | -1% | 14µM* | -5 | 5
SMILES | TDP1 cell noCPT | RORg inh | DT40 TDP1 CPT | Gal4-VP16 FLuc | LDHA inh | IL-1B inflam inh
COCCn1c(/C=C/c2ccccc2)nc2ccccc21 | ? | 11µM* | -22% | ? | 2 | -2
O=C(CCCSc1nc2ccccc2s1)Nc1ccc(F)cc1F | nt | nt | nt | nt | 7 | nt
Cc1ccc(NC(=O)N2CCN(c3ccccn3)CC2)cc1 | 0% | ? | -8% | -11% | -1 | -6
Cn1c(-c2c(N)n(-c3ccccc3)c3nc4ccccc4nc23)nc2ccccc21 | ? | 1.1µM* | 12µM* | 3.5µM* | 0 | 0
Cn1c(=O)c2nc(SCC(=O)NCc3ccccc3Cl)n(C)c2n(C)c1=O | nt | nt | nt | nt | 5 | nt
CCOC(=O)C1(Cc2cccc(Cl)c2)CCCN(C(=O)c2ccc(COC)s2)C1 (stereo not drawn) | 21µM* | 15% | 23µM* | 9% | -3 | ?
Cc1ccc(NC(=O)c2c(C(F)(F)F)nn(C)c2SCc2cccc(C(F)(F)F)c2)cc1C | 4.1µM* | -37% | 7.3µM* | ? | 1 | -21
CCOC(=O)[C@@H]1[C@H]2COc3ccc(Br)cc3[C@@H]2N2C(=O)N(c3ccccc3)C(=O)[C@@]12C | -17% | 10µM* | ? | 6% | -1 | 18
Cc1cc(C(=O)OCC(=O)Nc2ccc(Br)c(C)c2)c2ccccc2n1 | nt | nt | nt | nt | 3 | nt
Cc1ccc(C)c(NC(=O)CN(C)C(=O)c2cc(S(=O)(=O)N3CCOCC3)ccc2N2CCCC2)c1 | -28% | -22% | -17% | 5% | -4 | -1
Oc1cccc(C(O)CNC/C=C/c2ccccc2)c1 (stereo not drawn) | nt | nt | nt | nt | 14 | nt
COc1ccccc1CNC(=O)CSc1ncc2c(n1)-c1ccccc1N(Cc1ccc(C)cc1)S2(=O)=O | 12µM* | nt | ? | nt | -14 | nt
COc1ccc(-c2cc(C(=O)Nc3ccc(S(N)(=O)=O)cc3)c3ccccc3n2)cc1OC | ? | -3% | -10% | -1% | -1 | 13
CCC[C@@H](CN1CCC[C@H]1CN1C(N)=NC[C@@H]1Cc1ccccc1)N1C[C@@H]([C@H](C)CC)N(CCCC2CCCC2)C1=N | 8.2µM* | nt | 10µM* | nt | 3 | -96*
CC(NC(=O)c1ccc2c(c1)NC(=O)CS2)C1CC1 (stereo not drawn) | nt | nt | nt | nt | 4 | nt
Cc1cc(C=C2C(=O)c3ccccc3C2=O)c(C)n1-c1ccc(Cl)cc1 | ? | -2% | -23% | ? | 2 | 7
Cc1ccc(CNCc2ccc(-c3ccc(F)c(Cl)c3)o2)cc1 | nt | nt | nt | nt | -4 | nt
COCOCCn1cc(CN2CCS(=O)(=O)N(Cc3ccc(-c4ccc(Cl)c(Cl)c4)cc3)C(C(C)C)C2=O)nn1 (stereo not drawn) | 2.3µM* | nt | 2.3µM* | nt | -17 | -28
COc1ccccc1C1CC(c2ccccc2)Nc2ncnn21 (stereo not drawn) | 23µM* | 21% | 8.2µM* | -13% | 0 | 26
Cc1nn(-c2ccccc2)nc1C(=O)c1c(C)[nH]n(-c2ccccc2)c1=O | 3.7µM* | 9% | 5.2µM* | -2% | 0 | 20
O=C(/C=C/c1ccccc1)CC(=O)c1ccccc1 | ? | nt | ? | nt | -1 | -18
C=CCn1c(O)c(N=NC(=O)c2cccnc2)c2cc(Br)ccc21 | -25% | 0% | -25% | -17% | -5 | 19
Cc1cc(C)cc(C(=O)N2CC(C)SC2=Nc2cccc(S(=O)(=O)N(C)C)c2)c1 (stereo not drawn) | ? | ? | ? | -15% | -1 | -2
Cc1c(CN(C)C(=O)c2sc3cc(Cl)ccc3c2Cl)cnn1C | 21µM* | 13% | 15µM* | ? | -2 | ?
Cc1ccc(CC(=O)N2CCC(NS(=O)(=O)c3ccc(Cl)cc3)CC2)cc1 | nt | nt | nt | nt | -2 | nt
CC1(C)Cc2c(sc3ncn(N)c(=N)c23)CO1 | -3% | -26% | -13% | -1% | -6 | -1
